# Data reported in PubChem BioAssay AID1159580 (chemical genetic matrix, 2015).
# “And” between values parts separate entries of the source, which are not always exact repeats. Equal values may be shown once. In all, about 5,500 compounds went through this assay and about 2,000 (36%) were called active. Another 18% or so got no clear call; they are omitted. The list shows a part of the results. Values without a mark were called inactive. Cut-off read from the data, not from the text of the source: active = normalized growth mostly below about 0.91 (no sharp cut-off); inconclusive = no clear call, values can overlap the other calls; inactive = mostly above about 0.92.
# Assay: chemical genetic growth profiling, strain panel (AID 1159580);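 note: tested at 20 µM; growth read once vehicle control cultures reached saturation at 30 °C; 1 = growth at the plate median or of vehicle wells; lower values mean less growth of the strain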
# Conditions: S. cerevisiae deletion strains, growth OD
structure (smiles),measurement,setting,value
COc1ccc2cc(CCC(C)=O)ccc2c1,normalized growth,"locus YAL013W, strain DEP1, active compounds read low",0.952
same,normalized growth,"locus YAL021C, strain ccr4, active compounds read low",0.986
same,normalized growth,"locus YAL026C, strain drs2, active compounds read low",0.996
same,normalized growth,"locus YAL030W, strain snc1, active compounds read low",0.992
same,normalized growth,"locus YBL061C, strain skt5, active compounds read low",0.981
same,normalized growth,"locus YBR009C, strain hhf1, active compounds read low",0.989
same,normalized growth,"locus YBR021W, strain FUR4, active compounds read low",0.947
same,normalized growth,"locus YBR023C, strain chs3, active compounds read low",0.977
same,normalized growth,"locus YBR171W, strain sec66, active compounds read low",0.985
same,normalized growth,"locus YBR229C, strain ROT2, active compounds read low",0.919
same,normalized growth,"locus YBR231C, strain swc5, active compounds read low",0.996
same,normalized growth,"locus YBR279W, strain paf1, active compounds read low",0.993
same,normalized growth,"locus YCL011C, strain gbp2, active compounds read low",0.983
same,normalized growth,"locus YCL016C, strain dcc1, active compounds read low",0.997
same,normalized growth,"locus YCL029C, strain bik1, active compounds read low",0.939
same,normalized growth,"locus YCL061C, strain MRC1, active compounds read low",1
same,normalized growth,"locus YCL069W, strain vba3, active compounds read low",0.993
same,normalized growth,"locus YCR088W, strain abp1, active compounds read low",0.989
same,normalized growth,"locus YDL005C, strain med2, active compounds read low",1.02
same,normalized growth,"locus YDL035C, strain GPR1, active compounds read low",0.93
same,normalized growth,"locus YDL040C, strain nat1, active compounds read low",0.997
same,normalized growth,"locus YDL074C, strain BRE1, active compounds read low",0.935
same,normalized growth,"locus YDL101C, strain DUN1, active compounds read low",0.955
same,normalized growth,"locus YDL134C, strain PPH21, active compounds read low",0.967
same,normalized growth,"locus YDL185W, strain tfp1, active compounds read low",0.945
same,normalized growth,"locus YDL192W, strain arf1, active compounds read low",0.91 (active)
same,normalized growth,"locus YDR001C, strain nth1, active compounds read low",0.994
same,normalized growth,"locus YDR069C, strain doa4, active compounds read low",1.01
same,normalized growth,"locus YDR101C, strain arx1, active compounds read low",0.931
same,normalized growth,"locus YDR137W, strain rgp1, active compounds read low",1.1
same,normalized growth,"locus YDR150W, strain NUM1, active compounds read low",0.939
same,normalized growth,"locus YDR159W, strain sac3, active compounds read low",1.03
same,normalized growth,"locus YDR162C, strain NBP2, active compounds read low",0.943
same,normalized growth,"locus YDR195W, strain ref2",1.08
same,normalized growth,"locus YDR297W, strain sur2, active compounds read low",0.99
same,normalized growth,"locus YDR318W, strain mcm21, active compounds read low",0.93
same,normalized growth,"locus YDR334W, strain swr1, active compounds read low",1.01
same,normalized growth,"locus YDR335W, strain msn5, active compounds read low",0.999
same,normalized growth,"locus YDR388W, active compounds read low",0.942
same,normalized growth,"locus YDR392W, strain spt3, active compounds read low",0.967
same,normalized growth,"locus YDR502C, strain sam2, active compounds read low",0.908 (active)
same,normalized growth,"locus YEL003W, strain gim4, active compounds read low",0.991
same,normalized growth,"locus YEL037C, strain rad23, active compounds read low",0.991
same,normalized growth,"locus YEL061C, strain CIN8 (second series), active compounds read low",1
same,normalized growth,"locus YEL061C, strain CIN8, active compounds read low",0.946
same,normalized growth,"locus YER015W, strain faa2, active compounds read low",1
same,normalized growth,"locus YER016W, strain bim1, active compounds read low",0.99
same,normalized growth,"locus YER110C, active compounds read low",0.901
same,normalized growth,"locus YER111C, strain swi4, active compounds read low",1
same,normalized growth,"locus YER155C, strain BEM2 (second series), active compounds read low",0.843 (active)
same,normalized growth,"locus YER155C, strain BEM2, active compounds read low",0.965
same,normalized growth,"locus YER167W, strain BCK2, active compounds read low",0.92
same,normalized growth,"locus YFR010W, strain ubp6, active compounds read low",1.01
same,normalized growth,"locus YGL078C, strain dbp3, active compounds read low",0.921 (active)
same,normalized growth,"locus YGL086W, strain mad1, active compounds read low",0.942
same,normalized growth,"locus YGL167C, strain pmr1, active compounds read low",0.99
same,normalized growth,"locus YGL173C, strain kem1, active compounds read low",0.987
same,normalized growth,"locus YGL227W, strain vid30, active compounds read low",0.999
same,normalized growth,"locus YGL240W, strain doc1, active compounds read low",0.929
same,normalized growth,"locus YGL248W, strain PDE1, active compounds read low",0.959
same,normalized growth,"locus YGL253W, strain hxk2, active compounds read low",0.992
same,normalized growth,"locus YGR078C, strain PAC10, active compounds read low",0.938
same,normalized growth,"locus YGR135W, strain pre9, active compounds read low",0.881 (active)
same,normalized growth,"locus YGR229C, strain SMI1, active compounds read low",0.919
same,normalized growth,"locus YGR252W, strain gcn5, active compounds read low",0.763 (active)
same,normalized growth,"locus YHR013C, strain ard1, active compounds read low",1.02
same,normalized growth,"locus YHR027C, strain rpn1, active compounds read low",0.991
same,normalized growth,"locus YHR030C, strain SLT2, active compounds read low",0.958 and 0.924
same,normalized growth,"locus YHR079C, strain IRE1 (second series), active compounds read low",0.939
same,normalized growth,"locus YHR079C, strain IRE1, active compounds read low",0.956
same,normalized growth,"locus YHR094C, strain hxt1, active compounds read low",0.96
same,normalized growth,"locus YHR129C, strain ARP1, active compounds read low",0.971
same,normalized growth,"locus YHR142W, strain chs7, active compounds read low",0.976
same,normalized growth,"locus YHR200W, strain rpn10, active compounds read low",0.933
same,normalized growth,"locus YIL066C, strain RNR3, active compounds read low",0.929
same,normalized growth,"locus YIL073C, strain SPO22, active compounds read low",0.92
same,normalized growth,"locus YIL125W, strain kgd1, active compounds read low",0.942
same,normalized growth,"locus YIR030C, strain dcg1, active compounds read low",0.929
same,normalized growth,"locus YJL092W, strain hpr5, active compounds read low",0.992
same,normalized growth,"locus YJL095W, strain BCK1 (second series), active compounds read low",0.99
same,normalized growth,"locus YJL095W, strain BCK1, active compounds read low",0.922 and 0.939
same,normalized growth,"locus YJL115W, strain asf1, active compounds read low",1.01
same,normalized growth,"locus YJL129C, strain trk1, active compounds read low",0.97
same,normalized growth,"locus YJL134W, strain LCB3, active compounds read low",0.958
same,normalized growth,"locus YJL154C, strain vps35, active compounds read low",0.992
same,normalized growth,"locus YJL164C, strain tpk1, active compounds read low",0.992
same,normalized growth,"locus YJL166W, strain qcr8, active compounds read low",0.989
same,normalized growth,"locus YJL168C, strain set2, active compounds read low",0.957
same,normalized growth,"locus YJL187C, strain SWE1 (second series), active compounds read low",0.959
same,normalized growth,"locus YJL187C, strain SWE1, active compounds read low",0.992
same,normalized growth,"locus YJR043C, strain POL32, active compounds read low",0.917
same,normalized growth,"locus YJR066W, strain TOR1, active compounds read low",0.926
